What all share (assay): protein-binding microarray (PBM); PBM: ~300 nM protein, 6 mM HEPES pH 7.8, 80 mM KCl, 0.5 mM EDTA, 0.5 mM EGTA, 6% glycerol, 35 ng/ul poly-dIdC, 1% milk, 1 h, room temperature; Ap Aiptasia and Nv Nematostella (sea anemones) / Co Capsaspora / Aq Amphimedon (sponge) / Dm Drosophila / Hu human; RHD is the Rel homology domain; high values mean tight binding
Common to all, as to conditions: dsDNA, one strand shown

The target of one assay is T1, GST-Ap-NF-kB RHD (Exaiptasia pallida (Aiptasia), UniProt A0A913YAJ5 2-422).
T1 sequence: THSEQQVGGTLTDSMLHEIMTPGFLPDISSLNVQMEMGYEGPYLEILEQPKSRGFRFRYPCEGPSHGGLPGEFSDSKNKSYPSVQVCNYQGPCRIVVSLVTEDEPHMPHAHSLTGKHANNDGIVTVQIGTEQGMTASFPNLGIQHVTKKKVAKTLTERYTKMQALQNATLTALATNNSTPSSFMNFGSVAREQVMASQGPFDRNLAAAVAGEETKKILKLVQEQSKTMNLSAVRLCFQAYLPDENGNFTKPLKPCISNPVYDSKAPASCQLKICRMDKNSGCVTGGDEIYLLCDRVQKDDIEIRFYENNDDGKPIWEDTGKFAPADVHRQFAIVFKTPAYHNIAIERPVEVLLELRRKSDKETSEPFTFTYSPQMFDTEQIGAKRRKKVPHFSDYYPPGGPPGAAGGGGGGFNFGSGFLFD

Assay [1] addresses T2, GST-Nv-NF-kB (Cys allele) (Nematostella vectensis, UniProt E5G601 2-411).
T2 sequence: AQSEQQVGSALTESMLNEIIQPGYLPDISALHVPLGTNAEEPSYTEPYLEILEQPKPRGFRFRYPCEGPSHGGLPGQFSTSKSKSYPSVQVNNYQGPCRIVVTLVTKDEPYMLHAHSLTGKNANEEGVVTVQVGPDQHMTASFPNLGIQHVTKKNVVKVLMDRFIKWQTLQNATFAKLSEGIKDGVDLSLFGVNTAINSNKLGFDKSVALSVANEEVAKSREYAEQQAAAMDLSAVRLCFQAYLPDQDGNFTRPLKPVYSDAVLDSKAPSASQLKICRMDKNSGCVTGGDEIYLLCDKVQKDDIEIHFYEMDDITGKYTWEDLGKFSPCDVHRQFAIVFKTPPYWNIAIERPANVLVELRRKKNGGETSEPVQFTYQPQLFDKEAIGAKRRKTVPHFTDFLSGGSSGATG

Another assay deals with T3, GST-Co-NF-kB (Capsaspora owczarzaki, UniProt F1ARL5 200-546).
T3 sequence: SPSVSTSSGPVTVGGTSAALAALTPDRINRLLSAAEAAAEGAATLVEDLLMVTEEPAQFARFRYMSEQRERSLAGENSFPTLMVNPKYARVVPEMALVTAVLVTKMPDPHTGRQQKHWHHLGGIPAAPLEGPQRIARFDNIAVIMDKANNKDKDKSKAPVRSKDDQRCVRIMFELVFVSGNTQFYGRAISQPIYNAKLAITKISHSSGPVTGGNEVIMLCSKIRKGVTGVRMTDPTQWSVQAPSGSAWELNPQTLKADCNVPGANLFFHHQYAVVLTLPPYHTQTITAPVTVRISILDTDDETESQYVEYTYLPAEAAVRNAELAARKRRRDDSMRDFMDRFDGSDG

The target in another assay is T4, GST-Dm-Relish (Drosophila melanogaster, UniProt Q94527 99-473).
T4 sequence: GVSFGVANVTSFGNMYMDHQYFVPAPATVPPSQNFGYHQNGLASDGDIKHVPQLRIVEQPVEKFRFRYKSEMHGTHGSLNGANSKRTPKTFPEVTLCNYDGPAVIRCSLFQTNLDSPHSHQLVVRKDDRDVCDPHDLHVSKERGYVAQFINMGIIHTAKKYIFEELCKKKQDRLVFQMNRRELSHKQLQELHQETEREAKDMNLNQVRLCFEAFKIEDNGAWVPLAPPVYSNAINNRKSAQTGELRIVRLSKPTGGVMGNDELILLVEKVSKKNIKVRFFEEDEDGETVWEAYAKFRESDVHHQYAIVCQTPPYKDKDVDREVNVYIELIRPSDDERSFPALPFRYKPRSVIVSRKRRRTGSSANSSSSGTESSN

A further assay has as its target T5, GST-Aq-NF-kB (Amphimedon queenslandica, UniProt A9Y5G7 2-389).
T5 sequence: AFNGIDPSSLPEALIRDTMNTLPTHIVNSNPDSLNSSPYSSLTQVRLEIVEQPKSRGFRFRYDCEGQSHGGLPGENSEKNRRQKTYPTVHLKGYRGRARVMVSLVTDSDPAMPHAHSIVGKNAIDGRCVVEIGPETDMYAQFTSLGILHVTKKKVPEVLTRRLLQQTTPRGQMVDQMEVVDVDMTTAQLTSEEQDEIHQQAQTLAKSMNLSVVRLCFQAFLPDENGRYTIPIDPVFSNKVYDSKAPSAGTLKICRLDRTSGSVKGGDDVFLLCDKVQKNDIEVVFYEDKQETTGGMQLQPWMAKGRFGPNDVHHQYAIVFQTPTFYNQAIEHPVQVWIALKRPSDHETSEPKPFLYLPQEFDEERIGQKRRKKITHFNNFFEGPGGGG

For the next assay, the target named is GST-Hu-p50 (Homo sapiens, UniProt P19838 7-356).
Chain of GST-Hu-p50 (P19838 7-356): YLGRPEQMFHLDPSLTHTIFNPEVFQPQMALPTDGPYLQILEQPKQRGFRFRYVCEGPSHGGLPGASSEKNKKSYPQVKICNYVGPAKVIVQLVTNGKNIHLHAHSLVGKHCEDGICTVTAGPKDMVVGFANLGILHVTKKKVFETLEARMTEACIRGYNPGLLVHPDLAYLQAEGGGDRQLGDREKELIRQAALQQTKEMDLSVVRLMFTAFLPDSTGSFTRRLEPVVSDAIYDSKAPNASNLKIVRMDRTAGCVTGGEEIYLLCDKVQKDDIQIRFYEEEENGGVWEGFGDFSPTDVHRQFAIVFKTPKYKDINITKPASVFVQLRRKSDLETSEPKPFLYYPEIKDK

This is an account of results in paper PMC5700166.

Turning to “CCGATTAACATCAGAAGACCCCCTGATGTTAATCGGGTCTTGATTCGCTTGACGCTGCTG”, the binding signal with GST-Ap-NF-kB RHD is 5.66 z-score; in assay [1], 3.66 z-score; with GST-Co-NF-kB, 1.79 z-score; in the assay with GST-Dm-Relish, 4.9 z-score; with GST-Aq-NF-kB it was 4.82 z-score; with GST-Hu-p50, 4.45 z-score.

Turning to “CCGATTAACATCAACTATCCCCCTGATGTTAATCGGGTCTTGATTCGCTTGACGCTGCTG”, the binding signal in the assay with GST-Ap-NF-kB RHD is 5.83 z-score; in assay [1], 4.03 z-score; in the assay with GST-Co-NF-kB, 6.08 z-score; in the assay with GST-Dm-Relish, 2.98 z-score; with GST-Aq-NF-kB it was 4.04 z-score; in the assay with GST-Hu-p50 it was 4.09 z-score.

Regarding “CCGATTAACATCAAAAGCCCCCCTGATGTTAATCGGGTCTTGATTCGCTTGACGCTGCTG”, the binding signal with GST-Ap-NF-kB RHD is 5.96 z-score; in assay [1], 6 z-score; with GST-Co-NF-kB it was 4.6 z-score; with GST-Dm-Relish, 8.42 z-score; in the assay with GST-Aq-NF-kB, 6.73 z-score; with GST-Hu-p50 it was 5.72 z-score.

For the sequence “CCGATTAACATCAACAACCCCCCTGATGTTAATCGGGTCTTGATTCGCTTGACGCTGCTG”, the binding signal with GST-Ap-NF-kB RHD worked out at 6.24 z-score; in assay [1], 4.31 z-score; with GST-Co-NF-kB, 4.22 z-score; in the assay with GST-Dm-Relish it was 6.01 z-score; with GST-Aq-NF-kB, 5.18 z-score; with GST-Hu-p50, 5.38 z-score.

As to “CCGATTAACATCAGGAAATACCCTGATGTTAATCGGGTCTTGATTCGCTTGACGCTGCTG”, the binding signal in the assay with GST-Ap-NF-kB RHD amounted to 6.05 z-score; in assay [1] it was 8.7 z-score; in the assay with GST-Co-NF-kB, 1.14 z-score; with GST-Dm-Relish it was 7.3 z-score; with GST-Aq-NF-kB, 9.37 z-score; with GST-Hu-p50 it was 6.12 z-score.

Regarding “CCGATTAACATCACTAAACCCCCTGATGTTAATCGGGTCTTGATTCGCTTGACGCTGCTG”, the binding signal in the assay with GST-Ap-NF-kB RHD was 6.72 z-score; in assay [1], 4.83 z-score; in the assay with GST-Co-NF-kB, 3.32 z-score; with GST-Dm-Relish it was 7.51 z-score; with GST-Aq-NF-kB, 4.92 z-score; in the assay with GST-Hu-p50, 6.25 z-score.

As for “CCGATTAACATCAAGGGGGGTTATGATGTTAATCGGGTCTTGATTCGCTTGACGCTGCTG”, the binding signal with GST-Ap-NF-kB RHD was found to be 5.81 z-score; in assay [1] it was 4.63 z-score; with GST-Co-NF-kB, 3.05 z-score; in the assay with GST-Dm-Relish, 7.12 z-score; with GST-Aq-NF-kB, 5.77 z-score; in the assay with GST-Hu-p50, 5.59 z-score.

As for “CCGATTAACATCAGGGACGCCCCTGATGTTAATCGGGTCTTGATTCGCTTGACGCTGCTG”, the binding signal with GST-Ap-NF-kB RHD worked out at 6.59 z-score; in assay [1] it was 5.71 z-score; with GST-Co-NF-kB, 1.13 z-score; with GST-Dm-Relish, 7.12 z-score; in the assay with GST-Aq-NF-kB it was 7.88 z-score; with GST-Hu-p50, 4.5 z-score.

Turning to “CCGATTAACATCAGGGAAATTAATGATGTTAATCGGGTCTTGATTCGCTTGACGCTGCTG”, the binding signal with GST-Ap-NF-kB RHD amounted to 3.37 z-score; in assay [1], 5.52 z-score; in the assay with GST-Co-NF-kB, 4.18 z-score; with GST-Dm-Relish, 2.54 z-score; with GST-Aq-NF-kB, 4.81 z-score; in the assay with GST-Hu-p50, 4.27 z-score.

As for “CCGATTAACATCAAAAATTCACCTGATGTTAATCGGGTCTTGATTCGCTTGACGCTGCTG”, the binding signal in the assay with GST-Ap-NF-kB RHD was found to be 1.56 z-score; in assay [1], 2.59 z-score; in the assay with GST-Co-NF-kB, 1.24 z-score; in the assay with GST-Dm-Relish it was 5.78 z-score; with GST-Aq-NF-kB, 2.74 z-score; with GST-Hu-p50 it was 4 z-score.

Turning to “CCGATTAACATCAGGGCTCCCCCTGATGTTAATCGGGTCTTGATTCGCTTGACGCTGCTG”, the binding signal with GST-Ap-NF-kB RHD was determined as 7.08 z-score; in assay [1] it was 5.82 z-score; with GST-Co-NF-kB, 4.76 z-score; in the assay with GST-Dm-Relish, 7.28 z-score; in the assay with GST-Aq-NF-kB it was 8.12 z-score; with GST-Hu-p50 it was 5.6 z-score.

“CCGATTAACATCAGGGGGAGTACTGATGTTAATCGGGTCTTGATTCGCTTGACGCTGCTG”: the binding signal with GST-Ap-NF-kB RHD is 6.52 z-score; in assay [1] it was 4.73 z-score; in the assay with GST-Co-NF-kB, 5.82 z-score; in the assay with GST-Dm-Relish it was 9.03 z-score; with GST-Aq-NF-kB, 6.58 z-score; with GST-Hu-p50, 5.94 z-score.

In the case of “CCGATTAACATCAGGGGGGGACATGATGTTAATCGGGTCTTGATTCGCTTGACGCTGCTG”, the binding signal with GST-Ap-NF-kB RHD worked out at 5.67 z-score; in assay [1], 5.09 z-score; with GST-Co-NF-kB, 7.08 z-score; with GST-Dm-Relish it was 3.75 z-score; with GST-Aq-NF-kB, 4.34 z-score; with GST-Hu-p50 it was 4.11 z-score.
